# From PubChem BioAssay
# Active and inactive are the calls of the source.
# Key:
# [1] = tested on: Plasmodium falciparum Sir2 (PF13_0152, Sir2A); test: pfSir2 binders on small-molecule microarrays, primary screen, biochemical, small-molecule microarray, 635 nm fluorescence (AID 1098); conditions: small-molecule microarray binding, fluorescence 635 nm; higher = more signal;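 further: score merges spot fluorescence intensity with its signal-to-noise ratio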
# [2] = small-molecule microarray binders of probe aDKK1, primary screen, biochemical, biotinylated probe, 635/667 nm fluorescence (AID 1099); conditions: higher = more signal;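 further: score merges 667nm spot fluorescence with signal to noise across triplicate slides; reference of the scale not given here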
# [3] = small-molecule microarray binders of probe aCHRDL2, primary screen, biochemical, biotinylated probe, 635/667 nm fluorescence (AID 1100); conditions: higher = more signal
# [4] = splicing luciferase reporter signal modulators, primary screen, spliceosome inhibition project, cell-based, HEK293, splice +/- reporter (AID 1101); conditions: luminescence, 24 h, higher = more signal, called active from +8 up or from −8 down;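 further: HEK293 cells carrying a splicing-competent luciferase reporter gene; test concentration not given here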
# [5] = molecular target: Fibroblast growth factor 10 (Homo sapiens) (UniProt O15520); test: FGF10 binders on small-molecule microarrays, primary screen, biochemical, small-molecule microarray, 635 nm fluorescence (AID 1102); conditions: FGF10 binding, fluorescence 635 nm, higher = more signal
# Chain of Fibroblast growth factor 10 (Homo sapiens) (O15520 whole entry, looked up): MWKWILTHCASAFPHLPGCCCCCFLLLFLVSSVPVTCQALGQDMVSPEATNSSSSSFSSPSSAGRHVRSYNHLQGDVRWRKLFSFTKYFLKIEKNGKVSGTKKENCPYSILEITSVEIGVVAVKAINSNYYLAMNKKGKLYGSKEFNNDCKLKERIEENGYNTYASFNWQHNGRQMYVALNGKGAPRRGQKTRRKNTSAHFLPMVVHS
# [6] = tested on: glycogen synthase kinase-3 (GSK3A per assay name; protocol says GSK3B); test: GSK3 binders on small-molecule microarrays, primary screen, biochemical, small-molecule microarray, 635 nm fluorescence, GSK3A (AID 1103); conditions: small-molecule microarray binding, fluorescence 635 nm; higher = more signal; further: the record names both GSK3A and GSK3B
# [7] = molecular target: Epidermal growth factor receptor (Homo sapiens) (UniProt P00533); test: EGFR binders on small-molecule microarrays, primary screen, biochemical, small-molecule microarray, 635 nm fluorescence (AID 1104); conditions: EGFR binding, higher = more signal;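 further: score merges 667 nm emission intensity with spot signal to noise over triplicate slides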
# Chain of Epidermal growth factor receptor (Homo sapiens) (P00533 whole entry, looked up): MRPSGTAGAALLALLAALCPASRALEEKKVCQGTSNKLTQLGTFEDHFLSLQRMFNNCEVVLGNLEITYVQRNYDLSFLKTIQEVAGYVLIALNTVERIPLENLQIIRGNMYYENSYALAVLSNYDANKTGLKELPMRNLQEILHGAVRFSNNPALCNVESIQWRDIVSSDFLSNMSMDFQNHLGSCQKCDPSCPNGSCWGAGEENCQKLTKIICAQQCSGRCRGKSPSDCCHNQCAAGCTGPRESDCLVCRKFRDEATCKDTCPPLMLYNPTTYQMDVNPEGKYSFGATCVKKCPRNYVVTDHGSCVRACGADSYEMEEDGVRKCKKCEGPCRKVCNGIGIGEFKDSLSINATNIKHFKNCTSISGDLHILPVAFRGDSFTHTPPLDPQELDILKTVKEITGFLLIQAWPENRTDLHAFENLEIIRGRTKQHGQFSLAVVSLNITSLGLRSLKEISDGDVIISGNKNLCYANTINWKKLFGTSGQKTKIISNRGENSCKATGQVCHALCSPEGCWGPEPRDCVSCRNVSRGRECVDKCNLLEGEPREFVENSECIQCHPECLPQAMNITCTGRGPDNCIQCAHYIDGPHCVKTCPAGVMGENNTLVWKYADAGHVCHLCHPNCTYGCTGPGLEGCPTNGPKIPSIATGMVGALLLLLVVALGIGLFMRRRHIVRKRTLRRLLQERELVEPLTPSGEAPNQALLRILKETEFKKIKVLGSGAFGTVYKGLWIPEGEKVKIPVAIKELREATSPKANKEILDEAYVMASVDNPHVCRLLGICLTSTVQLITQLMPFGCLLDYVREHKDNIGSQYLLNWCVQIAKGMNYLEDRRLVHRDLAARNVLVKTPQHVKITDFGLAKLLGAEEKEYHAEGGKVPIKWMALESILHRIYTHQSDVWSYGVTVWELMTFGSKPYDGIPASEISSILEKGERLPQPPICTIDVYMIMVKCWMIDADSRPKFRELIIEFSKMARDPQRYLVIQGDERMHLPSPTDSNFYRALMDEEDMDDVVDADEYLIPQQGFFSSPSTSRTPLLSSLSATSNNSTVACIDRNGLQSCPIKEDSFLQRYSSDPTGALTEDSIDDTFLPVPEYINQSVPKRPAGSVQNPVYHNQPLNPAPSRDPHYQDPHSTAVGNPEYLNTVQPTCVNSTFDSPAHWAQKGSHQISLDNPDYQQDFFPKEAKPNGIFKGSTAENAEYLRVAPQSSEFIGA
# [8] = molecular target: Follistatin-related protein 3 (Homo sapiens) (UniProt O95633); test: FSTL3 binders on small-molecule microarrays, primary screen, biochemical, small-molecule microarray, 635 nm fluorescence (AID 1105); conditions: FSTL3 binding, higher = more signal;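 further: score merges emission near 667 nm and signal to noise per printed spot across three slides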
# Chain of Follistatin-related protein 3 (Homo sapiens) (O95633 whole entry, looked up): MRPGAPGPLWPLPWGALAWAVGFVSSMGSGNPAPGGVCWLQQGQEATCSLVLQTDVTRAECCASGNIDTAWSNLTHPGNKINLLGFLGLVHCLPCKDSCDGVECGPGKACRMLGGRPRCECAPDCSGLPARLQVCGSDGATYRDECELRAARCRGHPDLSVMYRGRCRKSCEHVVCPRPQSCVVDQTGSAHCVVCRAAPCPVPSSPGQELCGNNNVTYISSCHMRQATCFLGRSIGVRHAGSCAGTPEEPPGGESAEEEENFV
# [9] = molecular target: Dickkopf-related protein 1 (Homo sapiens) (UniProt O94907); test: DKK1 binders on small-molecule microarrays, primary screen, biochemical, small-molecule microarray, 635 nm fluorescence scan (AID 1106); conditions: DKK1 binding, higher = more signal;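 further: score merges emission near 667 nm with signal to noise over three replicate slides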
# Chain of Dickkopf-related protein 1 (Homo sapiens) (O94907 whole entry, looked up): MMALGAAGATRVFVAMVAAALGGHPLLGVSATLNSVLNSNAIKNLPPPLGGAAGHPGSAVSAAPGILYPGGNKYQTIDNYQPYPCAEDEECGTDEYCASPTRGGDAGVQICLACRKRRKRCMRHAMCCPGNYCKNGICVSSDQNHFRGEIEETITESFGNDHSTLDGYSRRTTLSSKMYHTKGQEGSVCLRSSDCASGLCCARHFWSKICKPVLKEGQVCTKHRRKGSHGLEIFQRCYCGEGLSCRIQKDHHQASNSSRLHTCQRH
# [10] = tested on: Inhibin beta A chain (activin A); test: INHBA (activin A) binders on microarrays, primary screen, biochemical, small-molecule microarray, 635 nm fluorescence scan (AID 1107); conditions: small-molecule microarray binding, higher = more signal;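 further: mouse activin A protein probed at 4.33 µg/mL on printed slides; score merges bound-protein fluorescence near 667 nm with spot signal-to-noise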
Compound,composite z-score [1],composite z-score [2],composite z-score [3],z-score [4],composite z-score [5],composite z-score [6],composite z-score [7],composite z-score [8],composite z-score [9],composite z-score [10]
CCCNC(=O)[C@@]1(C)c2ccccc2C(=O)N(Cc2cc(F)cc(C(F)(F)F)c2)[C@H]1c1ccc(CO)cc1,1.25,0.0202,0.995,-0.377 (inactive),-1.02,-0.552,-0.668,-0.286,-1.44,-0.496
C=CCNC(=O)[C@@H]1[C@H]2C(=O)O[C@H](c3ccccc3)[C@H](c3ccccc3)N2[C@H](c2ccccc2OCCO)[C@@]12C(=O)N(C(=O)OCCOC)c1ccc(C#CCC(C(=O)OC)C(=O)OC)cc12,1.89,2,1.09,-0.235 (inactive),1.43,1.31,1.25,1.5,1.34,1.33
CCOC(=O)N1C(c2ccc(OCCCO)cc2)=NC(C(=O)OC)N1C(=O)OCC (stereo not given),0.587,-0.164,0.0258,-0.641 (inactive),0.909,1.28,0.431,1.39,0.471,-0.298
Cc1ccc(N2C(=O)c3ccccc3[C@](C)(C(=O)NCCN3CCOCC3)[C@@H]2c2ccc(CO)cc2)nc1,0.0614,0.0511,0.858,0.219 (inactive),-1.01,-1.73,-1.41,-1.74,-0.979,-0.472
COc1ccc([Si](C)(C)[C@@H]2[C@@H](CCO)O[C@]3(C(=O)N(Cc4ccccc4)c4ccc(N(C=O)c5ccccc5)cc43)[C@H]2C)cc1,0.622,-0.185,-0.025,-1.1 (inactive),0.454,-0.141,0.012,-0.0895,0.169,0.328
O=C1OCCC=C[C@H]2OC34C=CCN(c5ccc6ccccc6c5)C(=O)[C@H]3N(CCCCCCO)C(=O)[C@@H]4C12 (stereo not given in full),0.924,-0.0082,0.187,-0.225 (inactive),-0.916,-0.817,-1.07,-0.917,-1.26,0.56
O=C1OCC=C[C@H]2OC34C=CCN(c5ccc6ccccc6c5)C(=O)[C@H]3N(CCO)C(=O)[C@@H]4[C@@H]12 (stereo not given in full),1.07,0.134,0.947,-0.461 (inactive),-0.455,-0.657,-1.49,-1.33,-2.42,0.589
CC1(C)C(=O)C(c2ccccc2)=C2CN3C(=O)N(CCc4ccccc4)C(=O)C3(Cc3ccccc3)C=C21 (stereo not given),0.155,1.06,1.12,0.917 (inactive),0.363,0.182,-0.0726,0.949,-1.03,1.09
CCCC[C@H]1OB(O)C[C@H]2C1=C(COc1ccccc1)C[C@H]1C(=O)N(Cc3ccccc3)C(=O)[C@H]12,0.412,-0.154,-0.283,-0.788 (inactive),0.509,0.103,-0.248,0.581,0.193,0.78
O=C1NC(=O)C2C1C=CC(C(O)c1cccs1)N2Nc1ccccn1 (stereo not given),0.809,0.53,0.601,0.566 (inactive),0.797,0.182,0.727,0.292,0.283,0.538
C[N+](C)(C)CCCC[C@@H]1NC(=O)[C@H]2C[C@@H](C(=O)O)[C@@H](c3cccc(OCCO)c3)N2C1=O,2.08,2.39,1.38,-0.246 (inactive),1.4,1.36,1.17,1.41,1.3,1.47
NC(=O)[C@]1(Cc2ccccc2)N=C(c2ccc(OCCCO)cc2)O[C@@H]1c1ccccc1,0.647,1.2,0.751,-0.072 (inactive),0.61,0.0914,-0.722,-0.144,-0.109,0.558
O=C1C2C=CC(C(O)c3cccc4ccccc34)N(n3cnnc3)C2C(=O)N1Cc1ccccc1 (stereo not given),0.161,1.72,0.8,0.228 (inactive),0.975,-0.181,0.402,0.529,-0.13,0.668
C=C(CCCC)/C(=C/C[C@H](OC(C)=O)c1ccc(CO)o1)c1cc(C(=O)OC)ccc1OC,1.43,-0.0797,-0.438,-0.27 (inactive),1.25,0.469,-0.102,1.25,0.291,0.638
CN(C)CCCN1C(=O)[C@@]2(c3ccc([N+](=O)[O-])cc3)CC(=O)N(C3CCCCC3)[C@@H]2c2ccc(CO)cc21,-0.34,-0.0972,0.196,-0.447 (inactive),0.835,-0.808,0.108,-0.0207,-0.162,0.731
C=CCC(OC(C)=O)[C@@H]1[C@@H](N(Cc2ccc(-c3cccc(C(F)(F)F)c3)o2)C(=O)c2ccc(C)cc2)c2cc(OCCCO)ccc2N1C(=O)c1ccc2ccccc2n1 (stereo not given in full),0.273,-0.164,0.253,0.168 (inactive),0.453,-0.124,-0.0487,0.483,0.381,1.4
CCCC[C@@H]1C[C@H]1[C@@H](NC(=O)c1ccccc1)c1ccc(-c2ccccc2)cc1,-0.616,-0.0102,0.754,-3.53 (inactive),0.0096,-0.372,0.0518,0.12,0.228,0.715
